NLRP3 yeast inh: NALP3 inflammasome inhibitors in reconstituted yeast, primary screen, luminescence, uHTS; Yeast reconstituted NLRP3/ASC/caspase-1, beta-gal luminescence, 24 h; inhibition, % at 10 µM; actives 0.39% (n = 330,000);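 active = inhibition of 50% or more; inactive = inhibition below 50%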
tim23-1 inh: growth inhibitors of tim23-1 mutant yeast, primary screen, luminescence, uHTS | S. cerevisiae tim23-1 growth, BacTiter-Glo luminescence, 24 h | inhibition, % at 20 µM | actives 1.3% (n = 330,000);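 active = growth inhibition of the mutant yeast at or above 50%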;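 note: temperature-sensitive mutant grown at 25 °C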
NALP1 inh: NALP1 inflammasome inhibitors in reconstituted yeast, colorimetric, S. cerevisiae, triplicate retest; S. cerevisiae NALP1/ASC/caspase-1 growth, X-gal OD620, 72 h; inhibition, % at 10 µM; AID 2071, 2009; actives 0.61% (n = 280,000); in the data active = inhibition mostly above about 24%, no sharp cut-off; inactive = mostly below about 32%
TIM10 inh: growth inhibitors of isogenic TIM10 control yeast, primary screen, counter-screen for tim10-1 yeast inhibitor project, luminescence, uHTS; AID 463195, 2010; inhibition, % at 10 µM; S. cerevisiae TIM10 strain growth, BacTiter-Glo luminescence, 24 h; actives 1.4% (n = 330,000);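 active = inhibition of 40% or more at the single tested concentration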;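 note: wild-type TIM10 isogenic control strain grown at permissive 25 °C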
SKKanGAS inh: S. pyogenes SKKanGAS growth inhibitors in kanamycin, primary screen, streptokinase expression inhibitor project, SKKanGAS strain, BacTiter-Glo luminescence | AID 1662, 2009 | 6 h | actives 1.3% (n = 300,000) | inhibition, % at 7.5 µM;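 active = mean replicate score, as percent of positive control median, at least 50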;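 note: strain carries kanamycin resistance gene driven by streptokinase promoter and grows in 40 µg/ml kanamycin; loss of luminescence reflects streptokinase promoter inhibition or plain growth inhibition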
tim10-1 inh: growth inhibitors of tim10-1 mutant yeast, primary screen, luminescence, uHTS; AID 463190, 2010; actives 2.2% (n = 330,000); S. cerevisiae tim10-1 ts strain growth, BacTiter-Glo, 24 h; inhibition, % at 20 µM;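 active = inhibition of at least 40%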;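 note: mutant grown at 25 °C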
tim10-1 conf: growth inhibitors of tim10-1 mutant yeast, confirmation, single concentration, luminescence, S. cerevisiae. shares compounds with tim10-1 inh. S. cerevisiae tim10-1 ts strain growth, BacTiter-Glo, 24 h. inhibition, % at 20 µM. actives 56% (n = 7,400). AID 463213, 2010;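 active = inhibition of yeast growth at or above a set limit in either of two repeat tests at 20 µM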;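 note: tim10-1 mutant grown at permissive 25 °C to find synthetic lethal compounds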
Each line names hits and unclear results; the compound was inactive in the other large screens (follow-up assays come after a bar, where shown). Compounds with a hit are over-represented: about 4.9% of the library has one in this group of screens.

CC1CCCC(C)N1C(=O)COC(=O)C12CC3CC(CC(Cl)(C3)C1)C2 (stereo not given)	none (no result: NALP1 inh, SKKanGAS inh)
CCc1ccc(OCC2c3cc(OC)c(OC)cc3CCN2C(=S)NC)cc1 (stereo not given)	tim10-1 inh 48 | tim10-1 conf inactive
CC(=O)NNc1nc2ccccc2s1	none
CCOc1ccc(S(=O)(=O)N(CCO)CCO)cc1-c1nc2c(C(C)(C)C)nn(C)c2c(=O)[nH]1	none
Cc1ccc(NCCC(=O)c2cccc([N+](=O)[O-])c2)c(C)c1	none
CC(C)C[C@H](NC(=O)c1nc[nH]c1C(=O)NCc1ccccc1)C(=O)OC(C)(C)C	none
CCN(CC)CCN(C(=O)c1ccc2c(c1)OCCO2)c1nc2ccc(C)cc2s1	tim10-1 inh 44 | tim10-1 conf inactive
Cc1ccccc1OCC(=O)NC(=S)Nc1ccc(Br)c(C)n1	SKKanGAS inh inconclusive
COc1cccc(C(=O)N2N=C(c3cccc(OC)c3)CC2(O)C(F)(F)F)c1 (stereo not given)	tim10-1 inh 40 | tim10-1 conf inactive
CC(=O)SC1CC(=O)N(c2ccc(C(C)(C)C)cc2)C1=O (stereo not given)	tim10-1 inh 55 (no result: NALP1 inh) | tim10-1 conf 53
CCSC1(SCC)N=C(N)C2(C#N)C(c3ccc(OC)c(OC)c3OC)C12C#N (stereo not given)	tim10-1 inh 61 (no result: NALP1 inh) | tim10-1 conf 62
Cc1sc(NC(=O)C2C3CCC(O3)C2C(=O)O)nc1-c1ccc(CC(C)C)cc1 (stereo not given)	tim10-1 inh 41 | tim10-1 conf inactive
O=C(NN1C(=O)/C(=C/c2ccc(O)cc2)SC1=S)c1cccc(O)c1	none
C/C(=N\NC(=S)Nc1cccc(C)c1)c1cc2ccccc2o1	SKKanGAS inh 66.6, tim10-1 inh 47.4 | tim10-1 conf 39.3
O=C1CN2C(=Nc3ccc(Br)cc3C2c2ccccc2)CCN1 (stereo not given)	none
NC(=O)C1CCN(C2CC(=O)N(c3ccc(F)c(Cl)c3)C2=O)CC1 (stereo not given)	tim10-1 inh 53.2 | tim10-1 conf 50.3
O=C(CCCC1=NS(=O)(=O)c2ccccc2N1)N1CCN(c2ccc([N+](=O)[O-])cc2)CC1	none
COc1ccc(Cl)cc1NC(=S)NCCSc1ccc(C)cc1	tim10-1 inh 49 | tim10-1 conf 40
Cc1ccc2cc(CCl)c(Cl)nc2c1	none (no result: NALP1 inh)
CN(C)CCCN(C(=O)c1ccc(S(=O)(=O)N2CCc3ccccc3C2)cc1)c1nc2c(F)cc(F)cc2s1	tim10-1 inh 42 (no result: NALP1 inh) | tim10-1 conf 35
O=C(Nc1ccc(C(=O)N2CCN(c3ccc(F)cc3)CC2)cc1)C1=CSCCO1	tim10-1 inh 47 | tim10-1 conf 36
CCCCN1CN(S(=O)(=O)c2ccc(OC)cc2)c2nc3ccccc3nc21	tim10-1 inh 46 | tim10-1 conf inactive
Nc1ccc(Cl)c(-c2nc3ncccc3o2)c1	none
CCCC1CCC(C(=O)Nn2c(C)nc3ccccc3c2=O)CC1 (stereo not given)	tim10-1 inh 47 | tim10-1 conf inactive
COc1ccc(C(=O)CN(C(=O)c2ccc(Cl)cc2)N2C(=O)C3CCCCC3C2=O)cc1 (stereo not given)	tim10-1 inh 47.1 | tim10-1 conf inactive
O=C(NCCc1ccccc1)C1CCC(=O)N(Cc2cccc(C(F)(F)F)c2)C1 (stereo not given)	none
Cc1csc(NC(=O)C2CCN(S(=O)(=O)c3cccs3)CC2)n1	none
c1ccc(N/N=C(\Cc2ncc[nH]2)c2ccccc2)cc1	none
CCOc1ccc(C(C)=O)cc1N1C(=O)C2C3C=CC(O3)C2C1=O (stereo not given)	tim10-1 inh 55 | tim10-1 conf inactive
COc1ccc(C(=O)ON=C2C=C(C)C(=O)C(C)=C2)cc1	tim10-1 inh 48.1 | tim10-1 conf inactive
CCCc1nc2c(ccc3ccccc32)cc1CC	none
COc1ccc(-c2onc(C)c2C)cc1S(=O)(=O)NCCc1ccco1	tim10-1 inh 43 | tim10-1 conf inactive
Cc1ccnc(SCC(=O)Nc2sccc2C#N)n1	none
CCCC(=O)Nc1cc(C)c(NC(=O)C23CC4CC(CC(C4)C2)C3)cn1	tim10-1 inh 42.4 | tim10-1 conf 31.8
O=C(N/N=C\c1ccc([N+](=O)[O-])o1)c1cncc(Br)c1	none (no result: NALP1 inh)
CCc1ccc(/C=C/c2c([N+](=O)[O-])c(=O)n(C)c(=O)n2C)cc1	SKKanGAS inh 49.9, tim10-1 inh 40.2 | tim10-1 conf 34.6
CN(Cc1ccccc1)c1ncnc2ccc(Br)cc12	tim10-1 inh 42 | tim10-1 conf inactive
Cc1cccc(N2C(=O)CN(Cc3cccs3)C2=S)c1	tim10-1 inh 42 | tim10-1 conf inactive
O=C(CNC(=O)c1ccc(Cl)cc1Cl)OCCOc1ccccc1F	none (no result: NALP1 inh, SKKanGAS inh)
CC1(C)CC(=O)C(C=NCCN2CCN(CC(=O)Nc3ccc(Cl)cc3)CC2)=C(O)C1	none
CCC(C)Nc1nc(N)c([N+](=O)[O-])c(Nc2cc(OC)ccc2OC)n1 (stereo not given)	SKKanGAS inh 69, tim10-1 inh 40 | tim10-1 conf inactive
COc1ccccc1C(=O)NCCCCNC(=O)c1ccccc1OC	none (no result: NALP1 inh)
O=C1/C(=C\c2ccc(Br)o2)Cc2ccccc21	none
Cc1ccc(N(CC(=O)N2CCN(c3ccc(F)cc3)CC2)S(=O)(=O)c2c(C)noc2C)cc1	tim10-1 inh 41 | tim10-1 conf inactive
Cc1c(Br)c([N+](=O)[O-])nn1CC(=O)N1CCc2ccccc21	none
Cc1cc(OCCOc2cccc3cccnc23)cc(C)c1Cl	tim10-1 inh 41.3 | tim10-1 conf inactive
COc1ccccc1C/C(N)=N/OC(=O)COc1ccccc1C	tim10-1 inh 41 | tim10-1 conf 40
CCOC(=O)/C(C#N)=C\c1ccc(O)c(OC)c1	tim10-1 inh 42 | tim10-1 conf 34
Cc1nc(SC2CC(=O)N(c3ccccc3)C2=O)nc2c1CCCC2 (stereo not given)	none
O=C(NC1CCN(C(=S)Nc2ccccc2Cl)CC1)C1CCCCC1	none

Assay outcomes deposited in PubChem by several laboratories.
